Hit rate of the full screen: of about 340,000 compounds, about 6,400 (1.9%) were called active. Inconclusive results (about 4%) are left out. This is one part of a sample in which actives are shown more often than they occur. Values without a mark were called inactive. Calls come from the whole dose curve; as a rule, active = well fitted falling curve with a large enough effect; inconclusive = small, poorly fitted or top-dose-only effect; inactive = no such curve, though single readings can be large or run the other way.
biological target: ATP-dependent Clp protease proteolytic subunit (Bacillus subtilis (strain 168)) (UniProt P80244); assay: qHTS Assay for Activators of ClpP; note: the source files actives as falling curves though it sought activators and does not explain the sign; nearly all actives have a fitted effect of over 65% in size; settings: purified B. subtilis ClpP, FRET peptide cleavage, 20 min; series mostly up to 57.5 µM; activity change, negative = active: at the top concentration
Sequence (P80244 whole entry, looked up): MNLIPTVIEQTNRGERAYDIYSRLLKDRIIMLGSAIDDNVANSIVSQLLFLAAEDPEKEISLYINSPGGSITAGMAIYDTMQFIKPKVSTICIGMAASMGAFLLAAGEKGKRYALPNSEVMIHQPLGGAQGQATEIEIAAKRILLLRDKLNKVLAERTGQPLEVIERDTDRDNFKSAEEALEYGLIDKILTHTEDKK
How it was run: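 Purified B. subtilis ClpP, 10 microg/mL final in Tris/HCl pH8 with KCl, BSA, glycerol and Tween-20, cleaved an Abz/nitrotyrosine-quenched decapeptide. Fluorescence (ex 320, em 430) was read at 0 and 20 min at room temperature. Delta was normalized to 5.8 microM ADEP and DMSO/no-enzyme controls.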
Potency is the fitted concentration of half-maximal effect.

Compound | activity change, negative = active | Potency
O=C(c1ccc(C(F)(F)F)cc1)N1CCC(=O)N([C@H](COCc2ccccc2)Cc2ccccc2)CC1 | 1.19% | 
Cc1ccc(-c2ccnc3nc(Sc4ncc(C(F)(F)F)cc4Cl)nn23)cc1 |  | 7.08 µM (active)
CC1(C(=O)NCc2ccco2)Cc2c(-c3ccc4c(c3)OCO4)ccnc2O1 (stereo not given) | 4.97% | 
Cc1cccc(-c2nnc(SC(C)C(=O)Nc3ccccc3)n2C)c1 (stereo not given) | -2.03% | 
Cc1ccccc1NC(=O)c1ccc(COc2ccc3c(C)cc(=O)oc3c2)cc1 | -26% | 
COC(=O)[C@@]12C[C@@H](CC(=O)N3CCCCC3)C(=O)N(Cc3ccc4c(c3)OCO4)C1=CCC(C)(C)C2 | 0.0879% | 
CCC(C)Nc1oc(-c2ccc(COc3ccc(Cl)cc3)o2)nc1C#N (stereo not given) |  | 28.2 µM (active)
COCc1cccc(-c2csc(C(O)c3ccc(F)cc3)n2)c1 (stereo not given) | -7.81% | 
COc1ccc(CC(N)c2csc(NC(=O)Nc3ccc(C(C)C)cc3)n2)cc1 (stereo not given) | -0.479% | 
Cc1cccc(NC(=S)Nc2ccc3cn[nH]c3c2)c1 |  | 22.4 µM (active)
Cc1cccc(C)c1NC(=O)C(c1ccc(C(F)(F)F)cc1)n1c(=O)c(-c2ccco2)nc2ccccc21 (stereo not given) | 4.32% | 
C[C@H](NC(=O)CC[C@H]1O[C@@H](n2ccc(=O)[nH]c2=O)[C@H](O)[C@@H]1O)c1cccc2ccccc12 | -1.09% | 
Cc1nc2c(OCC(=O)C(C)(C)C)cccn2c1N(C)Cc1cccs1 | -7.89% | 
Cc1cc(NC(C)C)n2c(nc3ccccc32)c1C#N | -1.59% | 
CCOC(=O)[C@]12CCCC=C1N(CCC1=CCCCC1)C(=O)[C@H](CC(=O)N1CCSCC1)C2 | 0.986% | 
CCOC(=O)c1c(NC(=O)c2ccc(S(=O)(=O)N(CC)CC)cc2)sc2c1CCCCC2 | -3.63% | 
CC(C)(C)c1ccc(C(=O)NCc2ccco2)cc1 | -0.141% | 
CS(=O)(=O)c1ccc(Cl)c(NC(=O)COC(=O)c2ncc(Cl)c(Cl)c2Cl)c1 |  | 14.1 µM (active)
Nc1ccccc1-c1nc2ccncc2[nH]1 | 3.69% | 
COc1ccc(CCNC(=O)Nc2ccc3c(c2)c(=O)n(C)n3C)cc1OC | 5.14% | 
COc1cc([N+](=O)[O-])ccc1NC(=O)CN1CCCC1 | -1.92% | 
O=C(Nc1cccc2ccccc12)c1[nH]c(-c2ccccc2)c2c1C(=O)N(C1CC1)C2=O | 1.62% | 
COc1ccc(-c2cc(C(=O)n3cnc4ccccc43)c3ccccc3n2)cc1 |  | 31.6 µM (active)
CCOC(=O)c1c(N)nn(C(=O)c2ccccc2)c1-c1ccccc1 | -1.6% | 
C[N+](C)(CCCCCC[N+](C)(C)CCCN1C(=O)c2cccc3cccc(c23)C1=O)CCCN1C(=O)c2cccc3cccc(c23)C1=O | 4.06% | 

Compound | activity change, negative = active | Potency
COCCCn1c(CCC(=O)O)ccc1-c1ccc(F)cc1 |  | 31.6 µM (active)
COc1ccc(Nc2cc(C(=O)NCCCN(C)c3ccccc3)c3ccccc3n2)c(OC)c1 | -0.556% | 
Cc1cc(=O)oc2cc(NC(=O)C3CC(=O)N(Cc4ccccc4)C3)ccc12 (stereo not given) | 39.1% | 
CC(C)C1Cc2[nH][nH]c(=O)c2C(c2ccc(Cl)cc2)O1 (stereo not given) | -0.878% | 
COc1ccc(C2OC(CCc3ccccc3)Cc3[nH]c(=S)[nH]c(=O)c32)cc1 (stereo not given) | 4.97% | 
CNC(=O)/C(=C\C=C\c1ccccc1)NC(=O)c1ccc([N+](=O)[O-])cc1 | -4.83% | 
CCCCc1nc2ccc(F)cc2cc1C | -3.04% | 
Cc1ccccc1-c1csc(C(O)c2cccc(Cl)c2)n1 (stereo not given) | -1.81% | 
C#CCNC(=O)C[C@@H]1C[C@@]2(C(=O)OCC)CCCC=C2N(Cc2ccco2)C1=O | 2% | 
Cc1ccc(NC(=O)[C@H](Cc2ccccc2)NC(=O)CC[C@H]2O[C@@H](n3ccc(=O)[nH]c3=O)[C@H](O)[C@@H]2O)cc1C | 0.668% | 
Cc1ccc2c(c1)c1ncn(Cc3ccc(F)cc3)c(=O)c1n2C | 3.72% | 
Cc1ccc(-c2ccc(CCC(=O)O)n2-c2ccc(C(N)=O)cc2)cc1 | -3.92% | 
CC1(C(=O)NS(=O)(=O)c2ccccc2Cl)CCN1C(=O)c1cccc(F)c1 (stereo not given) | -2.25% | 
CCOC(=O)c1c(NC(=O)COc2cc(C)ccc2C(C)C)sc(C)c1C | -8.6% | 
Cn1c(=NC(=O)c2cnccn2)sc2ccccc21 | -0.632% | 
Cc1nn(-c2ccccc2)nc1C(=O)OCC(=O)N1CCCCC1C (stereo not given) |  | 10 µM (active)
Cc1cccc(CNC(=O)c2sc(=O)n(Cc3ccccc3C)c2C)c1 | -1.33% | 
Cn1c(-c2ccc(C(=O)c3ccccc3)s2)nc2ccccc21 |  | 20 µM (active)
Cc1cc(C)n2nc(C(=O)OCC(=O)N(CCC#N)c3ccc(F)cc3)nc2n1 | -2.14% | 
O=c1oc2ccc(C#CC3(O)CCCCC3)cc2cc1-n1cc(-c2ccsc2)nn1 |  | 31.6 µM (active)
CCCCOc1ccc(NC(=O)c2cc3c(n(-c4ccc(Cl)cc4)c2=O)CCCC3=O)cc1 | 0.294% | 
O=C(Cn1c(=O)nc(-c2ccccc2)c2cc(Cl)ccc21)NCc1ccc(Cl)cc1 | 4.43% | 
CCc1cc(Br)ccc1NC(=O)C1CCCO1 (stereo not given) | 0.0691% | 
Cc1ccc([C@H]2C[C@H](O)[C@@H](n3cc(COC(=O)c4ccccc4)nn3)CN2CC2CCCCC2)cc1 | -2.3% | 
CN1C[C@@H](CO)O[C@@H](n2cnc3c(N4CCN(CCO)CC4)ncnc32)C1 | -1.83% | 

— PubChem BioAssay AID651965 (National Center for Advancing Translational Sciences (NCATS), 2013)
